TRAIL sens C8 – caspase-8 TRAIL sensitization. inhibition (viability loss, TRAIL sensitization), % at 10 µM. NB7+C8 cells + TRAIL, ATPlite viability luminescence. AID 624354. 360,000 tested, 1% active;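 active = compounds causing at least 50% loss of cell viability in the single-dose screen, relative to plate controls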
SENP8 block-1 – blocks human SENP8 cleavage of Nedd8 substrate; Q96LD8; recombinant SENP8, Nedd8 substrate fluorescence; inhibition, % at 20 µM; 360,000 tested, 0.64% active; AID 602440; in the data active = inhibition mostly above about 40%, no sharp cut-off; inactive = mostly below about 27%
PPC-1+TRAIL kill – kills PPC-1 cancer cells in the presence of TRAIL; PPC-1 cells + TRAIL, ATPLite viability luminescence; cell killing (% activity), % at 4 µM or 5 µM; 220,000 tested, 0.41% active; AID 1443;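 active = cell killing above 50% in the first pass at 4 µM, then a duplicate retest at 5 µM averaging 50% or more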
SENP8 block-2 – inhibitors of human SENP8 protease; inhibition, % at 10 µM; purified SENP8, Z-RLRGG-aminoluciferin cleavage, luminescence; 330,000 tested, 1.2% active; in the data active = inhibition above about 50%
SENP7 block – blocks the human protease SENP7; Q9BQF6; recombinant SENP7, Z-RLRGG-aminoluciferin luminescence, 40 min; inhibition, % at 5 µM; 330,000 tested, 1.5% active;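 active = inhibition above about 50% at the single test dose, limit read from the data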
Target sequence (Q9BQF6 706-1050 limits assumed): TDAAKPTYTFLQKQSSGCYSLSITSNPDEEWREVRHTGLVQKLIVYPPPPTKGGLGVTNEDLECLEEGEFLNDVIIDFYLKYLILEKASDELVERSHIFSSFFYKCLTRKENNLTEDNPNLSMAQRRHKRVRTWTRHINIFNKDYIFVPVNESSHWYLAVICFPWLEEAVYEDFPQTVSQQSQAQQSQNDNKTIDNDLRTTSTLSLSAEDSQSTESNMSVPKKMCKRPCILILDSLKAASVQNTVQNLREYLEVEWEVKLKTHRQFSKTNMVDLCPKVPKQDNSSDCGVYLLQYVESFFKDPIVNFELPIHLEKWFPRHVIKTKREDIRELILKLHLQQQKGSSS
SENP6 block – blocks the human protease SENP6. AID 2599. 330,000 tested, 1.8% active. Recombinant SENP6 catalytic domain, aminoluciferin luminescence. Q9GZR1. inhibition, % at 10 µM;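 active = inhibition above about 50% at the single tested dose, limit read from the data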
SENP8 confirm – human SENP8 inhibition, confirmed; shares compounds with SENP7 block; Recombinant SENP8, Z-RLRGG-aminoluciferin luminescence, 60 min; inhibition, % at 12.5 µM; 6,200 tested, 40% active;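 active = mean inhibition across replicates above about 50%, limit read from the data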
SENP6 confirm – human SENP6 inhibition, confirmed. shares compounds with SENP7 block. 6,200 tested, 58% active. recombinant SENP6, Z-RLRGG-aminoluciferin luminescence. inhibition, % at 12.5 µM
SENP7 conf – human SENP7 inhibition, confirmed; shares compounds with SENP7 block; recombinant SENP7, Z-RLRGG-aminoluciferin luminescence, 40 min; inhibition, % at 12.5 µM; 6,200 tested, 69% active
Casp3 SENP sel – selectivity test for SENP inhibitors: human caspase-3 inhibition; purified caspase-3, Z-DEVD-aminoluciferin luminescence, 60 min; 6,200 tested, 60% active; AID 488918; inhibition, % at 12.5 µM; shares compounds with SENP7 block;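 active = mean inhibition above about 50%, limit read from the data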
Target sequence (P42574 28-227 limits assumed): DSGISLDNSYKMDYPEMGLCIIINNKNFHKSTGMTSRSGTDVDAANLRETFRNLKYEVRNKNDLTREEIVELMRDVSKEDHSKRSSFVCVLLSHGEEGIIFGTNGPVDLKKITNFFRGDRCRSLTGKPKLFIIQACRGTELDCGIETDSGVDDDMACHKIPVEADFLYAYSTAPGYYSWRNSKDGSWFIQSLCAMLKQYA
Luc interf – counter-screen for SENP inhibitors: luminescence interference. Pre-incubated SENP8/Z-RLRGG-aminoluciferin, luciferase luminescence interference. 6,200 tested, 39% active. AID 488919. inhibition, % at 12.5 µM. shares compounds with SENP7 block;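 active = mean inhibition above about 50% when retested at one dose, limit read from the data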
Each line names hits and unclear results; the compound was inactive in the other large screens (follow-up assays come after a bar, where shown). An excerpt weighted towards active compounds, which were near 3% of everything screened.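 The calls were made as follows, unless noted: active = mean inhibition above about 50% in the one-dose retest (limit read from the data); inactive = the rest.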

Cc1ccc(S(=O)(=O)Cc2ccc(C(=O)NC3CCCCCC3)o2)cc1	none (no result: PPC-1+TRAIL kill)
COc1cccc(-c2ccc(SCc3ccccn3)nn2)c1	SENP8 block-2 59, SENP7 block 80 | SENP8 confirm 75 | SENP6 confirm 67 | SENP7 conf 92 | Casp3 SENP sel 86 | Luc interf 78
C=Cc1ccc(Cn2c(C)c(C(=O)NCc3ccc(C#N)cc3)sc2=O)cc1	none (no result: PPC-1+TRAIL kill, SENP8 block-2, SENP7 block, SENP6 block)
O=C(c1cc(-c2cccs2)on1)N1CCc2ccccc2C1	SENP7 block 52 | SENP8 confirm inactive | SENP6 confirm inactive | SENP7 conf inactive | Casp3 SENP sel inactive | Luc interf inactive
Cc1ccc(/C=C/C(=O)NCc2cccs2)o1	none
FC(F)(F)c1nc2nc(Cl)c(Cl)nc2[nH]1	none (no result: PPC-1+TRAIL kill, SENP8 block-2, SENP7 block, SENP6 block)
c1cc2c3c(cccc3c1)C(N1CCCCC1)=N2	SENP6 block 69 | SENP8 confirm inactive | SENP6 confirm inactive | SENP7 conf inactive | Casp3 SENP sel inactive | Luc interf inactive
O=C(O/N=C1/CCCc2occc21)c1ccc(Cl)cc1Cl	SENP8 block-2 55, SENP7 block 73, SENP6 block 67 | SENP8 confirm inactive | SENP6 confirm inactive | SENP7 conf inactive | Casp3 SENP sel 53 | Luc interf inactive
N=C1C(c2nc(-c3ccc(Cl)cc3)cs2)=C(O)CN1NC(=O)c1ccc(O)cc1	none
COc1ccc(N=Cc2nc(-c3ccccc3)oc2OC(=O)c2ccccc2)cc1	SENP7 block 56, SENP6 block 54 | SENP8 confirm inactive | SENP6 confirm inactive | SENP7 conf inactive | Casp3 SENP sel 62 | Luc interf inactive
COc1cc(/C=C(\C#N)c2nc3ccccc3[nH]2)cc(OC)c1O	none (no result: SENP8 block-2, SENP7 block, SENP6 block)
CCOc1ccc2oc(C(=O)Nc3nccs3)c(C)c2c1	SENP7 block 77.6 (no result: PPC-1+TRAIL kill) | SENP8 confirm inactive | SENP6 confirm inactive | SENP7 conf inactive | Casp3 SENP sel inactive | Luc interf inactive
CCNC(=O)O/N=C(\C)c1sc(-c2ccc(Cl)cc2)nc1C	SENP8 block-2 89, SENP7 block 91, SENP6 block 92 | SENP8 confirm 79 | SENP6 confirm 79 | SENP7 conf 95 | Casp3 SENP sel 82 | Luc interf 66
Cc1nn2c(N)c(-c3ccccc3)cnc2c1-c1ccc(Cl)cc1	none (no result: PPC-1+TRAIL kill)
CCOC(=O)c1cc(=O)n2c(nc3ccccc32)[nH]1	SENP8 block-2 76.3, SENP7 block 78.9, SENP6 block 83.5 (no result: PPC-1+TRAIL kill) | SENP8 confirm 82.3 | SENP6 confirm 82.7 | SENP7 conf 96.5 | Casp3 SENP sel 94.0 | Luc interf 56.4
CCOc1cc(/C=C2\C(=O)N(c3nc(-c4ccc(Br)cc4)cs3)N=C2c2ccccc2)ccc1O	SENP6 block 51 | SENP8 confirm inactive | SENP6 confirm inactive | SENP7 conf inactive | Casp3 SENP sel inactive | Luc interf inactive
COc1cc(/C=C/[N+](=O)[O-])ccc1OCc1cccc(C(=O)O)c1	SENP6 block 51.5 (no result: TRAIL sens C8, SENP8 block-1) | SENP8 confirm 57.1 | SENP6 confirm inactive | SENP7 conf inactive | Casp3 SENP sel inactive | Luc interf 64.5
Oc1ccc(-c2nc3ccccc3s2)cc1	TRAIL sens C8 62, SENP8 block-2 96, SENP7 block 99, SENP6 block 98 | SENP8 confirm 99 | SENP6 confirm 99 | SENP7 conf 102 | Casp3 SENP sel 95 | Luc interf 95
Nc1ccc(-c2nc3ccccc3o2)cc1	SENP8 block-2 55.2, SENP7 block 67.0, SENP6 block 60.5 (no result: PPC-1+TRAIL kill) | SENP8 confirm 70.1 | SENP6 confirm 65.4 | SENP7 conf 89.7 | Casp3 SENP sel 70.1 | Luc interf 70.7
Cc1cccc(NC(=O)c2cc3c(s2)-c2c(C)cccc2OC3)n1	SENP7 block 86.4 | SENP8 confirm inactive | SENP6 confirm inactive | SENP7 conf inactive | Casp3 SENP sel inactive | Luc interf inactive
Cc1cc(S(=O)(=O)N2CCOCC2)ccc1OCC(=O)Nc1ccc(F)cc1F	none (no result: PPC-1+TRAIL kill)
Cc1cccnc1NC(=O)c1ccc2c(c1)OCO2	none (no result: PPC-1+TRAIL kill)
COc1cccc(CSc2nc3ccccc3[nH]2)c1	SENP8 block-2 77, SENP7 block 81, SENP6 block 64 | SENP8 confirm inactive | SENP6 confirm 79 | SENP7 conf 95 | Casp3 SENP sel 80 | Luc interf 82
CC(OC(=O)CCN=C1NS(=O)(=O)c2ccccc21)C(=O)c1ccccc1 (centres undefined)	none (no result: PPC-1+TRAIL kill)
CCCCCCN1C[C@@H](n2cc(COC(=O)c3ccccc3)nn2)[C@H](O)C[C@@H]1c1ccc(Cl)cc1	none (no result: PPC-1+TRAIL kill, SENP8 block-2, SENP7 block, SENP6 block)
O=C(c1ccccc1)c1cc2ccccc2o1	SENP8 block-2 51, SENP7 block 65, SENP6 block 74 | SENP8 confirm inactive | SENP6 confirm 58 | SENP7 conf 82 | Casp3 SENP sel 53 | Luc interf inactive
COc1ccc(NC(=O)CCC(=O)Nc2nnc(CC(C)C)s2)cc1Cl	none (no result: PPC-1+TRAIL kill)
COC(=O)c1cnc(NC(=O)C2(C)CCN2C(=O)C(C)C)s1 (centres undefined)	none (no result: PPC-1+TRAIL kill, SENP8 block-2, SENP7 block, SENP6 block)
CNC(=O)c1ccc(-c2sc3nc(N4CCOCC4)c4c(c3c2N)CCCC4)o1	SENP6 block 55 | SENP8 confirm inactive | SENP6 confirm inactive | SENP7 conf inactive | Casp3 SENP sel inactive | Luc interf inactive
Nc1ccc2oc(-c3ccc4nc[nH]c4c3)nc2c1	TRAIL sens C8 57.2, SENP7 block 58.1, SENP6 block 67.1 | SENP8 confirm 53.9 | SENP6 confirm 55.1 | SENP7 conf 86.2 | Casp3 SENP sel 79.6 | Luc interf 50.1
COc1ccc(OC)c(-n2nnnc2SCC(=O)Nc2ccc3c(c2)OCCO3)c1	none
CCc1ccc(C2C(=O)c3ccccc3C2=O)cc1	none (no result: PPC-1+TRAIL kill)
CN(Cc1cnn(-c2ccc(F)cc2)c1)C(=O)[C@H]1O[C@@H](n2ccc(=O)[nH]c2=O)[C@H](O)[C@@H]1O	none (no result: PPC-1+TRAIL kill, SENP8 block-2, SENP7 block, SENP6 block)
NC(=O)C1CCN(c2oc(-c3ccccc3F)nc2S(=O)(=O)c2ccc(Cl)cc2)CC1	none
CN(c1ccccc1)S(=O)(=O)c1ccc(NC(=O)c2ccccc2)cc1	none
Nc1cccc(-c2cnc3ccccc3n2)c1	SENP8 block-2 51.2, SENP7 block 57.9, SENP6 block 68.0 (no result: PPC-1+TRAIL kill) | SENP8 confirm inactive | SENP6 confirm inactive | SENP7 conf 78.3 | Casp3 SENP sel 75.4 | Luc interf inactive
CN(C)c1ccc(N=Cc2nc(-c3ccccc3)oc2OC(=O)c2cccc(Br)c2)cc1	SENP6 block 78 | SENP8 confirm inactive | SENP6 confirm inactive | SENP7 conf inactive | Casp3 SENP sel inactive | Luc interf inactive
CC(C)(C)OC(=O)N1CCN(C(c2ccnc3ccccc23)c2nnnn2-c2ccc3c(c2)OCCO3)CC1 (centres undefined)	none (no result: PPC-1+TRAIL kill, SENP8 block-2, SENP7 block, SENP6 block)

Bioassay records deposited in PubChem BioAssay by Sanford-Burnham Center for Chemical Genomics.
